Assay results reported in ChEMBL document CHEMBL4513216, “Probing the Open Global Health Chemical Diversity Library for Multistage-Active Starting Points for Next-Generation Antimalarials” (ACS Infect Dis, 2020).
Hit rate of the full screen: of about 69,000 compounds, about 8,600 (12%) showed an effect of 50% or more. The entries come from a sample that favours strong results as a whole.

system: Plasmodium berghei; experiment: Screen against P. berghei liver stage (PbLuc), transformed with Luciferase, at 10uM; assay type: functional, HepG2; conditions: tested at 10 uM

Row | Compound | INHIBITION
1 | CCCN(CCc1ccccc1)c1ncnc2oc(C)nc12 | 25.4%
2 | C1CCCN(C2CCCN(Cc3noc(C4CC4)n3)C2)CC1 (stereo not drawn) | -79.7%
3 | COc1ccc(C)cc1CN1CCn2cccc2C1C (stereo not drawn) | 84.2%
4 | CCn1cc(S(=O)(=O)N(CCc2ccccc2)Cc2ccn(C)n2)cn1 | 21.425%
5 | O=C(c1cncc2ccccc12)N1CCC[C@@H]1CO | -10.6%
6 | O=C(c1cccc(F)c1)N1CCCC1c1ncc2c(n1)CCNC2 (stereo not drawn) | 36.7%
7 | CN(C)C(=O)NCc1ncn2c1CN(Cc1ccco1)CCC2 | 28.2%
8 | CC(C)Cc1nc(CN2CCOC(Cn3cccn3)C2)no1 (stereo not drawn) | 28.8%
9 | CCc1nc(NC(=O)Cc2csc(-c3nnc[nH]3)n2)sc1C | 55.4%
10 | CCCN(CCC)S(=O)(=O)N(C)Cc1ccncc1 | 53.4%
11 | Cc1nn(C)c2c(N3CCCC3)nc(C3CC3)nc12 | 34.5%
12 | c1cc(CCNc2ccc(CC3CCNC3)cn2)ccn1 (stereo not drawn) | 19.3%
13 | Cc1ccnc(NC(=O)C2CCN(CCCn3ccnc3C)CC2)c1 | 44.3%
14 | CCOc1nnc(CN2CCN(CCOC)CC2)s1 | 53.4%
15 | CCOC(=O)CNC(=O)NCc1cccn1Cc1ccccc1F | 56.5%
16 | O=C(c1c[nH]c(=O)c(Cl)c1)N1CCc2ccccc2C1 | -29.6%
17 | O=C(CN1CCOC(Cn2cncn2)C1)NCc1cccs1 (stereo not drawn) | 34.05%
18 | Cc1[nH]c(=O)[nH]c(=O)c1CN1CCCC(CCc2ccc(F)cc2F)C1 (stereo not drawn) | -13.5%
19 | COCCN1CCc2ccc(=O)n(Cc3csc(C)n3)c2CC1 | -15.3%
20 | Cc1nn(CCC(=O)NC2CCS(=O)(=O)C2)c(C)c1Br (stereo not drawn) | -8%
21 | Cc1nn(C)c2c(N3CCSCC3)nc(C3CC3)nc12 | 22.6%
22 | CN(CCc1ccccc1)C(=O)c1cccnc1OCC(F)(F)F | 45.1%
23 | Cc1cnn(CC2CCCN2C(=O)c2n[nH]c(=O)c3ccccc23)c1 (stereo not drawn) | -4.16%
24 | O=C(CCn1cnnn1)N1CCCC(CO)(CCc2ccccc2)C1 (stereo not drawn) | 39.8%
25 | CN1CCC(Oc2ccc(NC(=O)c3ccccc3)cc2)CC1 | 21.7%
26 | N#Cc1ccccc1CN1CCc2sccc2C1 | 60.4%

Row | Compound | INHIBITION
27 | O=C(Cc1nc(-c2ccncc2)n[nH]1)NCCCN1CCOCC1 | 66.3%
28 | Cc1ccc(CN(CCCn2ccnc2)Cc2cccs2)s1 | 82.1%
29 | CC(CN1CCOCC1)NC(=O)NCc1ccoc1 (stereo not drawn) | -7.36%
30 | CC(C)(C)NC(=O)C1CCCCN1Cc1nccn1CC(F)(F)F (stereo not drawn) | 46.6%
31 | CC(C)Nc1ncnc2c1CCN(C(=O)NCc1cccc(F)c1)CC2 | 51.2%
32 | COC(=O)CNC(=O)Cn1ccc2ccc(F)cc21 | 13.9%
33 | CC(c1ccon1)N(C)C(=O)C1CCN(C(=O)C2CC2)CC1 (stereo not drawn) | 34%
34 | CC(C)(NC(=O)c1cnc(-c2ccccc2F)s1)C(N)=O | -8.9%
35 | CN(C)C(=O)CN1CCC2(CCCN(Cc3ccsc3)C2)C1=O (stereo not drawn) | 18.6%
36 | O=C(c1ncc(F)cc1F)N1CCC(c2ncc[nH]2)CC1 | 29.4%
37 | Cc1cnn(CC2CN(Cc3nc4cccnc4[nH]3)CCO2)c1 (stereo not drawn) | 45.1%
38 | Cc1ncoc1C(=O)N1CCCC(c2ccc3c(N)nn(C)c3n2)C1 (stereo not drawn) | 5.2%
39 | COCC[C@]1(O)CCN(C2CCN(C(=O)C3CCC3)CC2)C[C@H]1C | 36.4%
40 | COc1ccccc1OCCCc1cncc(C(N)=O)c1 | 80.2%
41 | c1cc(CN2CCc3nc(N4CCOCC4)nc(NC4CC4)c3C2)co1 | -15.3%
42 | Cc1ccc(NC2CCCN(CCc3ccccc3)C2)nn1 (stereo not drawn) | -28%
43 | CN1CCc2cc(C(=O)N(C)C)c(NCC3CC3)nc2CC1 | 2.59%
44 | O=C(Cn1cccn1)N(CCO)CCSc1ccc(Cl)cc1 | 24.7%
45 | CNC(=O)c1cccnc1N1CCN(Cc2ccccc2)C(CCO)C1 (stereo not drawn) | 3.17%
46 | CC(C)Oc1ncccc1CNC(=O)c1cnccn1 | 7.12%
47 | CCc1ncc(C(=O)NCCNC(=O)Cc2ccc(F)cc2)s1 | -49.7%
48 | Cc1c(CNC(=O)c2cn(CCC3CCCCN3)nn2)cnn1C (stereo not drawn) | -70.7%
49 | CCOCC(O)CN1CCN(C(=O)c2cccc(CC#N)c2)CC1 (stereo not drawn) | 9.54%
50 | COc1ccc2c(c1)OCC(CNC(=O)c1ccc3[nH]nnc3c1)C2 (stereo not drawn) | 4.52%
51 | CCN(CC)c1ccc2ccc(C(=O)N3CCCCO3)cn12 | 68.9%
52 | Cn1cncc1-c1nnc([C@H]2CCN(Cc3ccc(F)c(F)c3)C2)o1 | 11.4%

Row | Compound | INHIBITION
53 | CCN(CCCc1ccccc1)CC1(C)Cc2c(N)nc(N)nc2O1 (stereo not drawn) | 26.8%
54 | CN(C)CC(=O)N1CC2(CCN(S(=O)(=O)c3ccccc3)C2)C1 | -25.8%
55 | Cc1cc(C(=O)N2CCC(c3nnc(Cn4ccnc4)n3C)CC2)cs1 | -40.5%
56 | CCCc1nc2c(c(C)c(C)n2Cc2ccncc2)c(N)c1CC | 77.9%
57 | CN1CCc2ncc(CNC(=O)c3cccn3C)n2CC1 | 20.9%
58 | O=C1CCCN1CCCC(=O)N1CCCC(Cc2cccnc2)C1 (stereo not drawn) | 41.2%
59 | Cc1cnn(CCNc2ncnc3c2CCN(CC2CCOC2)CC3)c1 (stereo not drawn) | 60%
60 | COc1ccc2c(c1)C(C(=O)N(C)CCCc1cnn(C)c1)CC(=O)N2 (stereo not drawn) | 55.4%
61 | COC(=O)CCC(=O)N1CCC2(CN(Cc3ccccc3)C2)C1 | 5.56%
62 | O=C(CCc1ccccc1)N1C[C@@H]2CN(Cc3ccoc3)CCO[C@@H]2C1 | 29.9%
63 | CCn1cc(NC(=O)NCCN2CCc3ccccc3C2)cn1 | 17.5%
64 | Cc1ccc(Oc2cc(CN)ccn2)cc1C | 45.7%
65 | CCN(C(=O)c1ccc(-n2ncc(C#N)c2N)cc1)C1CCCC1 | 25.1%
66 | Cc1noc(C)c1C(=O)N1CCC2(CCc3ccccc3C(=O)N2)C1 (stereo not drawn) | 9.925%
67 | COc1cccc(CN2CCc3nc(C(=O)NCC(C)C)sc3CC2)c1 | 84.5%
68 | Cc1ccsc1C(=O)N(C)Cc1ccncc1 | 3.1%
69 | O=C(CCN1CCCCCC1c1ccco1)N1CCOCC1 (stereo not drawn) | 19.5%
70 | FCCOc1cccc(NCc2c[nH]nc2-c2cccnc2)c1 | 34.6%
71 | c1cc(-c2nnc(C3(c4ccc5c(c4)OCO5)CCOCC3)o2)ccn1 | 40.7%
72 | Cc1cnn(CCNCC(=O)NC(C)c2ccc3c(c2)OCCO3)c1 (stereo not drawn) | 8.64%
73 | COCCn1c2c(ccc1=O)CCN(C(=O)Cc1ccsc1)CC2 | 27.5%
74 | CCC(CNC(=O)c1ccc(=O)[nH]n1)N1CCc2ccccc2C1 (stereo not drawn) | 28.5%
75 | CN(Cc1ccccc1)c1ncccc1CNC1CN2CCC1CC2 (stereo not drawn) | 62.6%
76 | Cc1ccccc1C(CC(=O)N1CCc2sccc2C1)NC(N)=O (stereo not drawn) | 3.3%
77 | CN1C(=O)C2(CC(=O)Nc3c2cnn3C(C)(C)C)c2c(Cl)cccc21 (stereo not drawn) | 5.58%
78 | CC(C)CN1CCN(C)C(CCO)C1 (stereo not drawn) | 34.4%

Row | Compound | INHIBITION
79 | CC(C)(O)C1CCN(C(=O)Nc2nc(-c3ccccc3)ns2)CC1 | 58.9%
80 | Cc1nnc(C[C@@H]2COC[C@H]3CN(C(=O)c4ccco4)C[C@@H]23)o1 | 2.4%
81 | Cc1ccccc1OCCC(=O)N(C)Cc1c(C)noc1C | 25.5%
82 | CC1(C(=O)N2CCOCC2)CN(Cc2cccnc2)CCO1 (stereo not drawn) | 2.71%
83 | CN1CCN(C2CCN(CCOc3ccccc3)CC2)C1=O | 40.2%
84 | CCc1ccc(CN(Cc2ccco2)C(C)C(C)C)nc1 (stereo not drawn) | 60.7%
85 | CN(CCC(O)c1ccccc1)Cc1ccccc1C#N (stereo not drawn) | 41.1%
86 | Cc1nc(C2CCCNC2)nc2c1CCCN2Cc1ccccn1 (stereo not drawn) | 11.8%
87 | c1ccc(-c2noc(CCNC3CCOC4(CCOCC4)C3)n2)nc1 (stereo not drawn) | -37.8%
88 | Cc1cccc(C2(C(=O)NS(=O)(=O)c3cnn(C)c3)CCCC2)c1 | 53.5%
89 | O=C(O)c1cc(-c2ccc3c(c2)OCO3)cc(S(=O)(=O)NC2CC2)c1 | 8.74%
90 | O=C(NCC1CC1)C1CSCN1S(=O)(=O)c1ccccc1 (stereo not drawn) | -35.9%
91 | COc1ccc(C(=O)N2C[C@@H](c3ccccc3)[C@@H]3NCCCC[C@@H]32)cc1 | 15.9%
92 | O=C1CN(C(=O)C2CCCCC2)CC(O)CN1Cc1ccc(Cl)cc1 (stereo not drawn) | -0.473%
93 | Cc1ccc(CN2CC[C@@]3(O)CCN(S(=O)(=O)N(C)C)C[C@H]3C2)cc1C | -4.95%
94 | CCn1nc(C)c(CNC(=O)c2cn(CCC3CCCCN3)nn2)c1C (stereo not drawn) | -25%
95 | CCCC12CN3CC(CCC)(CN(C1)C3c1[nH]c(=O)[nH]c(=O)c1C)C2=O (stereo not drawn) | 17.1%
96 | CC(C)(N)CNS(=O)(=O)Cc1cccc2cccnc12 | 2.66%
97 | CCC1=N[C@@]2(CC[C@@H]3CN(C(=O)NCc4cccc(F)c4)C[C@@H]32)C(=O)N1 | 39.2%
98 | CCc1ccc(C(=O)Nc2cccc(CN3CCCC3C(N)=O)c2)cc1 (stereo not drawn) | -40.7%
99 | Cc1nc2cc(O)nn2c(C)c1CCC(=O)N(C)Cc1cscn1 | -16.6%
100 | O=C(CC1CCCCC1)NC1CCCc2nc(N3CCOCC3)ncc21 (stereo not drawn) | 25.6%
101 | COc1ccc(C(=O)N2CC(=O)N(CC3CC3)CC(O)C2)cc1 (stereo not drawn) | 42.7%
102 | O=C(Cc1ccc2c(c1)CCO2)N1CCCC1Cn1cccn1 (stereo not drawn) | 31.6%
103 | CC(=O)Nc1nc(C(=O)N2CCCC2c2noc(C(C)C)n2)cs1 (stereo not drawn) | 40.9%
